Source: PubChem BioAssay AID1159580 (chemical genetic matrix, 2015)
About 2,000 (36%) of roughly 5,500 compounds were called active. Not shown: some 18% with an inconclusive outcome. Cut-off read from the data, not from the text of the source: active = normalized growth mostly below about 0.91 (no sharp cut-off); inconclusive = no clear call, values can overlap the other calls; inactive = mostly above about 0.92. The list shows a part of the results.

Test: chemical genetic growth profiling, strain panel (AID 1159580);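 note: tested at 20 µM; growth read once vehicle control cultures reached saturation at 30 °C; 1 = growth at the plate median or of vehicle wells; lower values mean less growth of the strain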
Settings: growth OD

Measured: normalized growth

Nc1ccn(C2O[C@H](CO)[C@@H](O)[C@@H]2O)c(=O)n1 (stereo partly drawn)
inactive: S. cerevisiae deletion strains, locus YKL009W, strain mrt4, active compounds read low 0.992 | S. cerevisiae deletion strains, locus YKL068W, active compounds read low 0.994 | S. cerevisiae deletion strains, locus YKL085W, strain MDH1 (second series), active compounds read low 1 | S. cerevisiae deletion strains, locus YKL085W, strain MDH1, active compounds read low 1 | S. cerevisiae deletion strains, locus YKL160W, strain elf1, active compounds read low 1.05 | S. cerevisiae deletion strains, locus YKL190W, strain CNB1, active compounds read low 1.01 | S. cerevisiae deletion strains, locus YKR001C, strain vps1, active compounds read low 1.01 | S. cerevisiae deletion strains, locus YKR026C, strain gcn3, active compounds read low 0.999 | S. cerevisiae deletion strains, locus YKR091W, strain srl3, active compounds read low 0.997 | S. cerevisiae deletion strains, locus YLL001W, strain dnm1, active compounds read low 1.07 | S. cerevisiae deletion strains, locus YLL026W, active compounds read low 0.994 | S. cerevisiae deletion strains, locus YLL041C, strain sdh2, active compounds read low 0.981 | S. cerevisiae deletion strains, locus YLR027C, strain aat2, active compounds read low 0.993 | S. cerevisiae deletion strains, locus YLR039C, strain RIC1, active compounds read low 1.03 | S. cerevisiae deletion strains, locus YLR058C, strain SHM2, active compounds read low 1.01 | S. cerevisiae deletion strains, locus YLR102C, strain apc9, active compounds read low 0.977 | S. cerevisiae deletion strains, locus YLR113W, strain HOG1, active compounds read low 1.04 | S. cerevisiae deletion strains, locus YLR221C, strain rsa3, active compounds read low 1.06 | S. cerevisiae deletion strains, locus YLR258W, strain gsy2, active compounds read low 1.02 | S. cerevisiae deletion strains, locus YLR262C, strain YPT6 (second series), active compounds read low 1 | S. cerevisiae deletion strains, locus YLR262C, strain YPT6, active compounds read low 1.01 | S. cerevisiae deletion strains, locus YLR268W, strain sec22, active compounds read low 0.992 | S. cerevisiae deletion strains, locus YLR320W, strain mms22, active compounds read low 1.06 | S. cerevisiae deletion strains, locus YLR330W, strain CHS5, active compounds read low 1.01 | S. cerevisiae deletion strains, locus YLR342W, strain FKS1 (second series), active compounds read low 1.02 | S. cerevisiae deletion strains, locus YLR342W, strain FKS1, active compounds read low 0.994 | S. cerevisiae deletion strains, locus YLR357W, strain rsc2, active compounds read low 0.988 | S. cerevisiae deletion strains, locus YLR370C, strain arc18, active compounds read low 1.01 | S. cerevisiae deletion strains, locus YLR371W, strain rom2, active compounds read low 0.995 | S. cerevisiae deletion strains, locus YLR384C, strain iki3, active compounds read low 1 | S. cerevisiae deletion strains, locus YLR418C, strain cdc73, active compounds read low 0.966 | S. cerevisiae deletion strains, locus YML016C, strain PPZ1, active compounds read low 1.01 | S. cerevisiae deletion strains, locus YML032C, strain rad52, active compounds read low 1.01 | S. cerevisiae deletion strains, locus YML120C, strain ndi1, active compounds read low 1.02 | S. cerevisiae deletion strains, locus YML124C, strain tub3, active compounds read low 0.988 | S. cerevisiae deletion strains, locus YMR058W, strain fet3, active compounds read low 0.997 | S. cerevisiae deletion strains, locus YMR078C, strain ctf18, active compounds read low 0.992 | S. cerevisiae deletion strains, locus YMR125W, strain sto1, active compounds read low 0.996 | S. cerevisiae deletion strains, locus YMR129W, active compounds read low 0.979 | S. cerevisiae deletion strains, locus YMR205C, strain PFK2, active compounds read low 1.04 | S. cerevisiae deletion strains, locus YMR223W, strain ubp8, active compounds read low 0.995 | S. cerevisiae deletion strains, locus YMR231W, strain pep5, active compounds read low 0.989 | S. cerevisiae deletion strains, locus YMR263W, strain SAP30, active compounds read low 1 | S. cerevisiae deletion strains, locus YMR307W, strain GAS1, active compounds read low 1.04 | S. cerevisiae deletion strains, locus YNL067W, strain RPL9B, active compounds read low 1 | S. cerevisiae deletion strains, locus YNL071W, strain lat1, active compounds read low 0.977 | S. cerevisiae deletion strains, locus YNL128W, strain TEP1, active compounds read low 1.02 | S. cerevisiae deletion strains, locus YNL183C, strain NPR1, active compounds read low 0.964 | S. cerevisiae deletion strains, locus YNL209W, strain ssb2, active compounds read low 0.994 | S. cerevisiae deletion strains, locus YNL233W, strain BNI4, active compounds read low 0.991 | S. cerevisiae deletion strains, locus YNL248C, strain rpa49, active compounds read low 0.993 | S. cerevisiae deletion strains, locus YNL250W, strain rad50, active compounds read low 0.994 | S. cerevisiae deletion strains, locus YNL271C, strain bni1, active compounds read low 0.996 | S. cerevisiae deletion strains, locus YNL298W, strain CLA4, active compounds read low 0.998 | S. cerevisiae deletion strains, locus YNL307C, strain MCK1, active compounds read low 0.997 | S. cerevisiae deletion strains, locus YNL322C, strain KRE1 (second series), active compounds read low 1.01 | S. cerevisiae deletion strains, locus YNR049C, strain mso1, active compounds read low 0.989 | S. cerevisiae deletion strains, locus YNR052C, strain pop2, active compounds read low 0.996 | S. cerevisiae deletion strains, locus YOL006C, strain TOP1, active compounds read low 1.05 | S. cerevisiae deletion strains, locus YOL012C, strain htz1 1.42 | S. cerevisiae deletion strains, locus YOL147C, strain pex11, active compounds read low 0.992 | S. cerevisiae deletion strains, locus YOR001W, strain rrp6, active compounds read low 0.933 | S. cerevisiae deletion strains, locus YOR061W, strain CKA2, active compounds read low 1.01 | S. cerevisiae deletion strains, locus YOR069W, strain VPS5, active compounds read low 1.01 | S. cerevisiae deletion strains, locus YOR070C, strain gyp1, active compounds read low 0.993 | S. cerevisiae deletion strains, locus YOR080W, strain dia2, active compounds read low 0.992 | S. cerevisiae deletion strains, locus YOR083W, strain WHI5, active compounds read low 1.06 | S. cerevisiae deletion strains, locus YOR106W, strain vam3, active compounds read low 1.08 | S. cerevisiae deletion strains, locus YOR136W, strain idh2, active compounds read low 1 | S. cerevisiae deletion strains, locus YOR144C, strain elg1, active compounds read low 1 | S. cerevisiae deletion strains, locus YOR184W, strain ser1, active compounds read low 0.997 | S. cerevisiae deletion strains, locus YOR231W, strain MKK1, active compounds read low 1.03 | S. cerevisiae deletion strains, locus YOR265W, strain rbl2, active compounds read low 1 | S. cerevisiae deletion strains, locus YOR270C, strain vph1, active compounds read low 1.05 | S. cerevisiae deletion strains, locus YOR290C, strain snf2, active compounds read low 1.02 | S. cerevisiae deletion strains, locus YOR316C, strain cot1, active compounds read low 0.993 | S. cerevisiae deletion strains, locus YPL051W, strain arl3, active compounds read low 1.04 | S. cerevisiae deletion strains, locus YPL078C, strain atp4, active compounds read low 1.04 | S. cerevisiae deletion strains, locus YPL106C, strain sse1, active compounds read low 1.01 | S. cerevisiae deletion strains, locus YPL240C, strain hsp82, active compounds read low 1.01 | S. cerevisiae deletion strains, locus YPL241C, strain CIN2, active compounds read low 1.01 | S. cerevisiae deletion strains, locus YPL256C, strain CLN2, active compounds read low 1.03 | S. cerevisiae deletion strains, locus YPR119W, strain clb2, active compounds read low 0.986 | S. cerevisiae deletion strains, locus YPR141C, strain kar3, active compounds read low 0.993 | S. cerevisiae deletion strains, locus YPR163C, strain tif3, active compounds read low 1.01 | S. cerevisiae deletion strains, locus YPR167C, strain met16, active compounds read low 0.995 | S. cerevisiae deletion strains, strain wtn01, active compounds read low 0.993 | S. cerevisiae strains, strain wild type, active compounds read low 1.01
